According to PubChem BioAssay (Tox21):
Inconclusive results are not listed. Active and inactive are the calls of the source. Unless noted, calls come from the whole dose curve; as a rule, active = well fitted curve in the direction sought with a large enough effect in the repeat runs; inconclusive = weak or mixed curves; inactive = no such curve, though single readings can be large; an effect the other way counts as inactive or inconclusive.

Columns and labels:
[1] = qHTS assay to identify small molecule antagonists of the estrogen receptor alpha (ER-alpha) signaling pathway using the BG1 cell line in the presence of 0.1 nM 17-beta-estradiol - cell viability counter screen (AID 1259241); note: nearly all actives have a fitted effect of over 40% in size
Outline: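 Following 5 days in phenol red-free medium with charcoal-stripped serum, VM7Luc4E2 cells received test compounds alongside 0.1 nM 17beta-estradiol (final) at 37C for 22 hr. Live cells were then quantified via protease-substrate fluorescence.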

[2] = qHTS assay to identify small molecule antagonists of the androgen receptor (AR) signaling pathway using the MDA cell line in the presence of 0.5 nM R1881 - cell viability counter screen (AID 1259242); note: nearly all actives have a fitted effect of over 45% in size
Outline: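 Concentration-response screen of compounds for toxicity in MDA-kb2 reporter cells: 16 hr at 37C with 0.5 nM R1881, endpoint live-cell protease fluorescence measured in the reporter wells.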

[3] = qHTS assay to identify small molecule HDAC inhibitors (AID 1259364);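 note: wild-type HCT-116 cells with endogenous class I/II HDAC activity; top concentration of the series differs between compounds; nearly all actives have a fitted effect of over 45% in size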
Outline: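 Screening used wild-type human colon HCT-116 cells incubated overnight, dosed with compounds for 2 hours, and assayed with a homogeneous luminogenic HDAC I/II reagent for 30 minutes at room temperature.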

[4] = qHTS assay to identify small molecule HDAC inhibitors - cell viability counter screen (AID 1259365); note: series mostly up to about 92 µM; nearly all actives have a fitted effect of over 50% in size
Outline: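 HCT-116 wild-type, overnight attachment; 2hr drug exposure, 37C; CellTiter-Glo luminescent ATP readout after 30min RT.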

[5] = qHTS assay to identify small molecule agonists of the sonic hedgehog signaling (Shh) pathway - cell viability counter screen (AID 1259366); note: nearly all actives have a fitted effect of over 50% in size
Outline: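 Compounds in DMSO were pin-transferred onto 3T3 Gli1-Luc cells that had settled 4hr; plates then stood 24hr at 37C and 5% CO2. One hour before the end, CellTiter-Fluor was added and fluorescence recorded.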

[6] = qHTS assay to identify small molecule antagonists of the sonic hedgehog signaling (Shh) pathway - cell viability counter screen (AID 1259367); note: nearly all actives have a fitted effect of over 55% in size
Outline: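 Cytotoxicity was assessed in parallel with Shh reporter activity by measuring live-cell protease fluorescence (CellTiter-Fluor) in NIH/3T3 cells stably carrying Gli1-Luc, treated with compound under conditioned medium stimulation for 23 hr plus 1 hr reagent incubation.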

[7] = qHTS assay to identify small molecule agonists of the sonic hedgehog signaling (Shh) pathway (AID 1259368; calls by dose curve;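 note: NIH/3T3-derived 3T3Gli1-Luc cells carrying a stable Gli1-driven firefly luciferase reporter; series mostly up to about 92 µM; nearly all actives have a fitted effect of over 15% in size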)
Outline: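 Hedgehog pathway agonism scored by increased firefly luciferase luminescence in 3T3Gli1-Luc cells treated 24 hr at 37 C; detection used a 30 min room-temperature reagent incubation.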

[8] = qHTS assay to identify small molecule antagonists of the sonic hedgehog signaling (Shh) pathway (AID 1259369; calls by dose curve; note: nearly all actives have a fitted effect of over 45% in size)
Outline: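 NIH/3T3 stable Gli1-Luc clone, 2,000 cells/well, 4hr settle; cpd + conditioned medium 24hr; Luc reagent 30min RT; luminescence.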

[9] = qHTS assay to identify small molecule agonists of the androgen receptor (AR) signaling pathway in the presence of an antagonist - cell viability counter screen (AID 1259379);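 note: MDA-kb2 human breast cancer cells carrying an MMTV luciferase reporter; series mostly up to about 92 µM; nearly all actives have a fitted effect of over 25% in size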
Outline: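 MDA-kb2 viability measured by CellTiter-Fluor fluorescence in the same wells as the luciferase signal; nilutamide 3.0uM final; 15-point compound titration; 16 hr at 37C.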

[10] = qHTS assay to identify small molecule agonists of the estrogen receptor beta (ER-beta) signaling pathway - cell viability counter screen (AID 1259380); note: nearly all actives have a fitted effect of over 30% in size
Outline: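 Measured: luminescence from CellTiter-Glo after 30 min at room temperature, added to wells already read for the LiveBLAzer FRET reporter (2 hr substrate); ER-beta-UAS-bla HEK293T cells had 16 hr compound treatment at 37C, 5% CO2.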

[11] = qHTS assay to identify small molecule antagonists of the estrogen receptor beta (ER-beta) signaling pathway - cell viability counter screen (AID 1259382); note: series mostly up to about 92 µM; nearly all actives have a fitted effect of over 55% in size
Outline: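 Readout: luminescence, CellTiter-Glo, same wells as bla assay. System: ER-beta-UAS-bla GripTite HEK293T, 2% charcoal-stripped FBS. Exposure: compounds plus 1nM 17-beta-estradiol, 16 hr, 37C.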

[12] = target: Estrogen receptor (Homo sapiens) (UniProt P03372); assay: qHTS assay to identify small molecule agonists of the estrogen receptor alpha (ER-alpha) signaling pathway in the presence of an antagonist (AID 1259383; calls by dose curve; note: top concentration of the series differs between compounds; nearly all actives have a fitted effect of over 15% in size)
Sequence of Estrogen receptor (Homo sapiens) (P03372 whole entry, looked up): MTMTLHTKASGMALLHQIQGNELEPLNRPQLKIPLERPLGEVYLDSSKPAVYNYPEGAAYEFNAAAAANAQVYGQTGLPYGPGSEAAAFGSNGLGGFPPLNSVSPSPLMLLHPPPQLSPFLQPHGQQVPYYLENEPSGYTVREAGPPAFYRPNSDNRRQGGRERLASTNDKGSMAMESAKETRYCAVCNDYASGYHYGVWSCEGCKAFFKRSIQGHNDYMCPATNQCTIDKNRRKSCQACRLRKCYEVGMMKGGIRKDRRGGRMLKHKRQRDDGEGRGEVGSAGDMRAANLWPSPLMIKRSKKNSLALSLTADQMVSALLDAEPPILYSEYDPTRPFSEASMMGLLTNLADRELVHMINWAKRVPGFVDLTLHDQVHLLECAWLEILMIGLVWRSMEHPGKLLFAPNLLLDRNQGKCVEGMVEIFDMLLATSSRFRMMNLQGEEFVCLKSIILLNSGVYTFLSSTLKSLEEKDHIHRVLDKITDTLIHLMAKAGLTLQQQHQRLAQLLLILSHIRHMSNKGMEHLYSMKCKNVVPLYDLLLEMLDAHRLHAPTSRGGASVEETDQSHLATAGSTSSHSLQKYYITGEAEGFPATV
Outline: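 Quantitative HTS confirmation: compounds titrated at 15 concentrations onto estrogen-deprived VM7Luc4E2 cells carrying a four-ERE luciferase construct, with ICI-182,780 present at 10.0nM final. Signal is luminescence after 22hr exposure.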

[13] = qHTS assay to identify small molecule agonists or antagonists of the thyroid stimulating hormone receptor (TSHR) signaling pathway - wild type cell line counter screen (AID 1259384; calls by dose curve)
Outline: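 Wild-type HEK293 cells were plated 18 h at 37 C/5% CO2, pin-dosed with compound plus Ro20-1724 medium, held 30 min at room temperature, then given cAMP-d2 and anti-cAMP-cryptate; fluorescence was read after 1 h. Fifteen concentrations, triplicate.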

[14] = target: Thyrotropin receptor (Homo sapiens) (UniProt P16473); assay: qHTS assay to identify small molecule antagonists of the thyroid stimulating hormone receptor (TSHR) signaling pathway (AID 1259385; calls by dose curve; note: nearly all actives have a fitted effect of over 20% in size)
Sequence of Thyrotropin receptor (Homo sapiens) (P16473 whole entry, looked up): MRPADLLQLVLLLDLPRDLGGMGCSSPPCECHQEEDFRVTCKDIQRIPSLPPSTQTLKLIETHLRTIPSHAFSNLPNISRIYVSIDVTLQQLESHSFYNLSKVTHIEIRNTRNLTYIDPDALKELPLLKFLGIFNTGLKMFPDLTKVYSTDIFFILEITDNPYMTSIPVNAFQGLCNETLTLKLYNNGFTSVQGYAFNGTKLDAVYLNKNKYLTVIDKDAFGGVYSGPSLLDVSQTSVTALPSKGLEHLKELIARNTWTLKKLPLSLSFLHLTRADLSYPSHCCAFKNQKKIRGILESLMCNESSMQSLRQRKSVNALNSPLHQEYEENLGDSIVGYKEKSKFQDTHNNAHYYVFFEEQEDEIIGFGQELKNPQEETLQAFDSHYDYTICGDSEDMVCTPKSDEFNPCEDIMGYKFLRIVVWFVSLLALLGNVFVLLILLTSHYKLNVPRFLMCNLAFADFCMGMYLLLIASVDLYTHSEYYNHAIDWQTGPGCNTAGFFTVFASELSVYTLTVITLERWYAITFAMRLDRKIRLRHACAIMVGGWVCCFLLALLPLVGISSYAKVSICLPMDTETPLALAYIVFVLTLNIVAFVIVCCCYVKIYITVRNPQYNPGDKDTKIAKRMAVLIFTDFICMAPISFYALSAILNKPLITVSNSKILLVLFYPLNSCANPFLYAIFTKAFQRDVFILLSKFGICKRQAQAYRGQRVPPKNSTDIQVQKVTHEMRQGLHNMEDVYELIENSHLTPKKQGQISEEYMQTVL
Outline: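 TSHR-HEK293 cells were plated and held 18 h at 37C/5% CO2, then given compound plus Ro20-1724 and stimulated with TSH at 1.5 ng/mL final. After 30 min at room temperature, cAMP was detected with cAMP-d2/anti-cAMP-cryptate (1 h) by fluorescence.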

[15] = target: Estrogen receptor beta (Homo sapiens) (UniProt Q92731); assay: qHTS assay to identify small molecule antagonists of the estrogen receptor beta (ER-beta) signaling pathway (AID 1259378; active = well fitted inhibition curve with a large enough effect in the signal ratio in the repeat runs, not every such curve was filed as active; the % refers to the signal ratio)
Sequence of Estrogen receptor beta (Homo sapiens) (Q92731 whole entry, looked up): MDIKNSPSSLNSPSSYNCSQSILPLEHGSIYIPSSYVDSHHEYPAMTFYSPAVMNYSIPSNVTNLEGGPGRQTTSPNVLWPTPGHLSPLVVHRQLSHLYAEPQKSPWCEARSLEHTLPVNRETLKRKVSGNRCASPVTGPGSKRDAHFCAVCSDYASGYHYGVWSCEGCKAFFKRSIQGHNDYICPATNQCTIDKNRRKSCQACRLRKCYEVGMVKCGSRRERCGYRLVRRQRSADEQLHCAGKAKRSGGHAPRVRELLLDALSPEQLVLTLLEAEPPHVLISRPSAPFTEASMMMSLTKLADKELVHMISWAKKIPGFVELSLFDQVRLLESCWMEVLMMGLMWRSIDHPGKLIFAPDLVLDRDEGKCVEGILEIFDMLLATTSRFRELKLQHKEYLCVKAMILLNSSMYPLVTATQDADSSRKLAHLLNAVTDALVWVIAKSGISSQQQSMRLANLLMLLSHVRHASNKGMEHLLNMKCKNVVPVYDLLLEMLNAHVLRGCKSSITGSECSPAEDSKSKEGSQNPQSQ
Outline: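 ER-beta-UAS-bla HEK293T (GripTite) cells in 2% charcoal-stripped FBS medium were preincubated 6 hr at 37C, dosed with compound, then stimulated with 1 nM E2 (final) for 16 hr; beta-lactamase reporter read by B/G FRET fluorescence after 2 hr substrate loading.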

[16] = target: Estrogen receptor beta (Homo sapiens) (UniProt Q92731); assay: qHTS assay to identify small molecule agonists of the estrogen receptor beta (ER-beta) signaling pathway (AID 1259377; active = well fitted activation curve with a large enough effect in the signal ratio in the repeat runs, not every such curve was filed as active; the % refers to the signal ratio)
Outline: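 qHTS in ER-beta-UAS-bla HEK293T cells: 6 hr settling, then 16 hr compound at 37C, then LiveBLAzer substrate 2 h at RT before fluorescence reading.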
% is set by controls: 0 for no effect and ±100 for the full control effect.

CC(C)NCC(O)COc1ccc(CC(N)=O)cc1 (stereo unspecified)
inactive: Potency [1] | Potency [2] | Potency [3] | outcome [4] | Potency [5] | Potency [6] | outcome [7] | Potency [8] | Potency [9] | Potency [10] | Potency [11] | Potency [12] | Potency [13] | Potency [14]

C=CC(C)(CCC=C(C)C)OC(=O)c1ccccc1 (stereo unspecified)
inactive: Potency [1] | Potency [2] | Potency [3] | outcome [4] | Potency [5] | Potency [6] | outcome [7] | Potency [8] | Potency [10] | Potency [11] | Potency [13] | Potency [14]

O=C(/C=C/c1ccc(O)c(O)c1)O[C@@H]1C[C@](O)(C(=O)O)C[C@@H](O)[C@H]1O
inactive: Potency [1] | Potency [2] | Potency [3] | outcome [4] | Potency [5] | Potency [6] | outcome [7] | Potency [8] | Potency [15] | Potency [10] | Potency [11]

CC(C)=CCCC(C)CC=O (stereo unspecified)
inactive: Potency [1] | Potency [2] | Potency [3] | outcome [4] | Potency [5] | Potency [6] | outcome [7] | Potency [8] | Potency [9] | Potency [11] | Potency [14]

CCCCCCCCCCCCCCCCCBr
inactive: activity change, negative = cytotoxicity [1] 5.52% [at 19 µM] | viability change, negative = cytotoxic [2] -0.565% [at 19 µM] | activity change, negative = inhibition [3] 6.57% [at 19 µM] | activity change, negative = cytotoxicity [4] 0.135% [at 19 µM] | viability change, negative = cytotoxic [5] -1.63% [at 19 µM] | viability change, negative = cytotoxic [6] -1.98% [at 19 µM] | activity change [7] -0.456% [at 18.9 µM] | activity change, negative = inhibition [8] -0.552% [at 19 µM] | activation [16] -3.04% [at 19 µM] | activity, negative = inhibition [15] 11.4% [at 19 µM] | activity change, negative = cytotoxicity [9] 4.41% [at 19 µM] | activity change, negative = cytotoxicity [10] -0.948% [at 19 µM] | activity change, negative = cytotoxicity [11] -6.31% [at 19 µM]
